Beta cell apopt: beta cell apoptosis inhibition; actives 0.8% (n = 300,000); INS-1E cytokine-induced death, ATP luminescence, 48 h; percent of positive-control rescue, neutral wells zero; AID 435005; protection from apoptosis, % (concentration not given with the values);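 active means Every replicate reaches about 75%, or at least half do and their mean reaches it too, limit read from the data; inconclusive means At least half of replicates reach the limit but their mean does not; inactive means Under half of replicates reach the limit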;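 further: 0% = cytokine-treated negative control wells and 100% = positive control rescue; higher means more ATP so stronger rescue from cytokine killing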
Shn3 3UTR inh: inhibitors of Schnurri-3 3'UTR reporter in osteoblasts | Clone20 osteoblast Shn3 3'UTR firefly luciferase, 24 h | inhibition, % at 12.5 µM | actives 0.52% (n = 360,000);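 active means mean inhibition of at least 75% with every replicate also reaching 75%; inconclusive means mean inhibition at least 75% but some replicate below; inactive means mean inhibition below 75%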;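 further: 0% = median of neutral control wells and 100% = pilot-screen positive control compound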
Jurkat NFkB inh: inhibitors of the PMA/ionomycin-induced NF-kB reporter in Jurkat cells; PMA/ionomycin-induced NF-kB luciferase reporter, luminescence; AID 435003; actives 0.53% (n = 330,000); inhibition, % at 4 µM; in the data active means inhibition above about 50%
Calb FLC: affects C. albicans growth with fluconazole. C. albicans CaCi-2 (fluconazole-resistant clinical isolate) + fluconazole, Alamar Blue growth, 48 h. growth inhibition, % (no concentration beside the values). actives 0.57% (n = 300,000). AID 1979;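 active means growth inhibition above about 58% in most replicates, limit read from the data, passing the limit was not always enough; inconclusive means exactly half the replicates above a set limit; inactive means most replicates below a set limit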;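 further: all wells also contain fluconazole at 8 µg/ml as a sub-toxic cotreatment; 0% = median of DMSO wells and 100% = median of geldanamycin control wells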
697 NFkB inh: inhibitors of the PMA/ionomycin-induced NF-kB reporter in 697 B cells; inhibition, % at 4 µM; 697 B-cell NF-kB luciferase reporter, 16 h; AID 435022; actives 0.33% (n = 330,000); in the data active means inhibition above about 35%
Active calls of the source: *; u = inconclusive; x = no result shown. This is a sample that favours compounds with a hit; in the whole collection about 2% have one here.

SMILES	Beta cell apopt	Shn3 3UTR inh	Jurkat NFkB inh	Calb FLC	697 NFkB inh
C1CCC(c2nn3c(-c4n[nH]c5c4CCC5)nnc3s2)CC1	-1	7	-4	-7	-5
CC(C)(C)c1ccc(C(=O)N/C(N)=N/c2nc3ccccc3o2)cc1	7	45	10	2	-24
CCc1ccc(/C(C)=N\Nc2ccc([N+](=O)[O-])cc2)cc1	10	-16	-45	129*	-32
C#CCOCCOCCOCCNc1nc(N2CCN(C(=O)CCCCCCCCCCNC(=O)[C@@H](CCSC)n3cc(CCO)nn3)CC2)nc(N2CCN(C(=O)CCCCCCCCCCNC(=O)[C@H]([C@@H](C)CC)n3cc(CCCCCN)nn3)CC2)n1	99*	x	32	x	-45
CCCOc1ccc(-c2nnc(-c3cccs3)o2)cc1	-3	-11	-117	8	-167
CCCNC(=O)c1ccc2c(=O)c(O)c(-c3ccc(C)cc3)[nH]c2c1	82*	-78	10	-5	-64
CC(C)CN1CCN(C(=O)COC(=O)c2ccc(S(C)(=O)=O)c([N+](=O)[O-])c2)CC1	x	75	x	x	x
Cc1nc(N2CCN(C(=O)c3ccco3)CC2)c2c3c(sc2n1)CC(C)CC3 (configuration not stated)	80*	92*	-11	42	-14
CSc1cccc(NC(=O)/C=C/c2ccccc2)c1	2	-56	-88	22	-81
CCOC(=O)N1CCC(NC(=O)c2cc3cc4cc(OC)ccc4nc3o2)CC1	8	11	-5	-15	2
Cc1nc2c(-c3ccc(Cl)cc3)cnn2c(N)c1-c1ccc(F)cc1	17	-40	-51	32	-248
CCOC(=O)c1cnc(-n2cc(C)cn2)nc1Nc1ccccc1OCC	15	1	5	99*	-9
C/C(=N\NC(=S)Nc1ccccc1C)c1cc2ccccc2o1	78*	-4	13	26	-1
COc1ccc2cc(C(=O)N/N=C/c3sc4ccccc4c3O)ccc2c1	92*	22	1	-6	-22
COc1ccc2nc(SC(C)C(=O)NCC(=O)Nc3ccc(F)c(F)c3F)[nH]c2c1 (configuration not stated)	x	-15	-3	x	5
CC(C)NC(=O)c1ccc(COc2ccc(C(C)(C)C)cc2)o1	x	33	-38	6	-83
O=c1[nH]nc(-c2ccccc2)c2ccccc12	-5	4	10	0	16
O=C(NCc1cccnc1)c1ccc(COc2ccccc2Br)cc1	19	38	-22	39	-19
C#CCOC(=O)CCCC(=O)NCCCCCCCC	-4	1	-6	109*	-6
COc1cccc(/C=N/Nc2nc(Nc3ccccc3)nc(-n3nc(C)cc3C)n2)c1O	135*	60	-7	5	9
COC(=O)C1CCN(Cc2c(C(=O)N3C[C@@H](C)O[C@@H](C)C3)nc3ccc(Cl)cn23)CC1	-2	-1	-3	87*	-23
CCOC1=C2[C@H](c3ccccc3Cl)N(S(=O)(=O)c3ccc(C)cc3)C[C@H]2C(C#N)(C#N)C(C#N)(C#N)C1	x	8	x	x	x
CC1(C(=O)NS(=O)(=O)c2ccc3ccccc3c2)CCN1C(=O)CC1CCCCC1 (configuration not stated)	x	16	x	x	x
COc1cc2nc(NC(=O)c3ccccc3)[nH]c(=O)c2cc1OC	-3	7	-15	-9	4
CCNc1nc(NC(C)C)nc(NC(C)(C)C)n1	37	11	2	83*	-21
SMILES	Beta cell apopt	Shn3 3UTR inh	Jurkat NFkB inh	Calb FLC	697 NFkB inh
CCCCn1c(N)c(N(CC(C)C)C(=O)c2cc3ccccc3cc2OC)c(=O)[nH]c1=O	x	3	x	x	x
NC(=S)n1[nH]c(-c2ccccc2)c(N=Nc2ccccc2C(=O)N2CCOCC2)c1=O	7	-3	4	100*	23
COc1ccccc1NC(=O)Cn1cc(C(=O)c2ccco2)c2ccccc21	87*	76	-5	-2	11
COc1ccccc1CNS(=O)(=O)c1ccc(-n2cccn2)cc1	6	22	-1	39	-2
CCOC(=O)C(=NC1CCCCC1)NNc1cccc(C(F)(F)F)c1	-6	-2	-23	57*	-14
COc1ccc(C(=O)/C=C/c2ccsc2)cc1CSCC(=O)O	12	8	3	-2	0
CCC(C)c1ccc(S(=O)(=O)N2CCN(C(=O)c3ccc(Cl)c(S(=O)(=O)N4CCOCC4)c3)CC2)cc1 (configuration not stated)	x	90*	x	x	x
COc1ccc(CNC(=O)CN2C(=O)NC(c3ccccc3)(c3ccccc3)C2=O)cc1OC	x	23	x	x	x
C/C=C(\C)CN1CCC(Oc2ccc(C(=O)NCc3ccccn3)cc2)CC1	-5	-7	-9	6	8
COc1ccc(C2NCCc3c2[nH]c2ccccc32)cc1COc1ccc(F)cc1 (configuration not stated)	104*	-28	-4	3	22
O=C(Nc1cccnc1)c1ccc([N+](=O)[O-])s1	78*	27	37	x	3
O=C(Nc1ccccc1F)c1ccc([N+](=O)[O-])s1	9	-13	-5	7	-13
O=C(O)C1=C[C@@H](c2ccc(Br)cc2)C[C@@H](OCCCCO)O1	-6	-6	8	-3	14
CCc1ccc(NC(=O)CCS(=O)(=O)c2ccc(Cl)cc2)cc1	x	3	-3	0	2
O=c1c2cc(Br)ccc2nc(-c2ccccc2)n1O	1	-4	-5	100*	5
COc1ccc(Cc2n[nH]c(=S)n2-c2cc(C)ccc2C)cc1OC	x	-6	x	x	x
CCCCCC(=O)NNC(=S)NC(=O)c1cccc([N+](=O)[O-])c1	0	-13	-4	85*	4
CCCCCc1ccc(OCCCC[n+]2ccccc2)c(CCCCC)c1	87*	90*	45	100*	13
CCS(=O)(=O)c1ccc(N=Nc2ccc(O)c3ncccc23)c(OC)c1	x	95*	16	u	-4
Cc1ccc(-c2cn(-c3ccc(SC(F)F)cc3)c3[n+]2CCC3)cc1	82*	77	19	-14	-27
Cc1csc(CNC(=O)C2CCC(=O)N(CCc3cccc(F)c3)C2)n1 (configuration not stated)	0	1	5	5	-6
Cc1cc(C)n2nc(SCc3nnc(SCc4ccccc4C)s3)nc2n1	103*	10	8	-15	-26
COc1ccc(Cl)cc1NS(=O)(=O)c1c(C)[nH]c(=O)[nH]c1=O	-3	-27	2	1	9
COc1ccc(C(=O)Cn2c(=N)n(C)c3ccccc32)cc1	x	-92	-124	-8	-199
COC(=O)c1c(C)n(-c2ccccc2)c2ccc(O)cc12	-2	19	7	92*	10

Source: PubChem (several laboratories)
